Here are results for 26 compounds from ChEMBL document CHEMBL1157539, “Thousands of chemical starting points for antimalarial lead identification” (Nature, 2010).

What all share (format): functional
Assay [1] concerns Plasmodium falciparum. Description: GSK_TCMDC: Inhibition of Plasmodium falciparum 3D7 in whole red blood cells, using parasite LDH activity as an index of growth. Test compounds present at 2uM.
In assay [2] the test system is Plasmodium falciparum. Description: GSK_TCMDC: Inhibition of Plasmodium falciparum Dd2 in whole red blood cells, using parasite LDH activity as an index of growth. Test compounds present at 2uM.
The next assay deals with HepG2. The experiment in a line: GSK_TCMDC: Percent inhibition of human HepG2 cell line. Test compounds present at 10uM.

Take `CCCCCCCCCN1CC[C@@H](CCCc2ccnc3ccc(O)cc23)[C@@H](CC)C1.O=C(O)C(=O)O`: the Inhibition (as a rule, how much of the control response was suppressed) was found to be 83% in the assay with Plasmodium falciparum [1], 59% in the assay with Plasmodium falciparum [2] and 58% with HepG2.

Regarding `Cc1cccc2nc(-c3ccc(-c4ccc(CN5CCC(C(N)=O)CC5)cc4)cc3)[nH]c12.O=C(O)C(F)(F)F`, the figures for the Inhibition in the assay with Plasmodium falciparum [1], in the assay with Plasmodium falciparum [2] and in the assay with HepG2 were 91%, 32% and 8%, respectively.

Turning to `COc1ccc2nccc([C@@H](O)CN3CCC(NCc4cc5cc([N+](=O)[O-])ccc5[nH]4)CC3)c2c1.O=C(O)C(=O)O`, the Inhibition came to 99% in the assay on Plasmodium falciparum [1], 57% with Plasmodium falciparum [2] and 29% in the assay with HepG2.

For `CCN(CC1CCN(CC2(O)CCOCC2)CC1)c1cc(C)nc(Nc2ccc(Cl)cc2)n1`, the Inhibition with Plasmodium falciparum [1] amounted to 100%; in the assay with Plasmodium falciparum [2] it was 99%; in the assay with HepG2 it was 34%.

Consider `CC1CN(c2cnn(Cc3cccc(NC(=O)Nc4ccc(F)cc4[N+](=O)[O-])c3)c(=O)c2Cl)CC(C)N1.O=C(O)C(F)(F)F` (stereo not drawn), for which the Inhibition in the assay with Plasmodium falciparum [1] amounted to 91%; in the assay with Plasmodium falciparum [2], 13%; in the assay on HepG2, 7%.

As to `Cc1cc2ncn(-c3ccnc(N4CCN(CCCN5CCCC5)CC4)n3)c2cc1C.O=C(O)C(F)(F)F`, the Inhibition in the assay on Plasmodium falciparum [1] is 100%; in the assay with Plasmodium falciparum [2], 49%; in the assay on HepG2, 24%.

Regarding `COc1ccc2nccc([C@@H](O)CN3CCC(NCc4cc5ccc(C#N)cc5[nH]4)CC3)c2c1.O=C(O)C(=O)O`, the Inhibition stood at 100% with Plasmodium falciparum [1], 39% in the assay with Plasmodium falciparum [2] and 31% with HepG2.

Take `CN(C)CCCN(C)C(=O)c1cc2cc(-c3ccccc3)ccc2n1S(=O)(=O)c1ccccc1.Cl`: the figures for the Inhibition in the assay on Plasmodium falciparum [1], with Plasmodium falciparum [2] and in the assay with HepG2 were 98%, 66% and 29%, respectively.

In the case of `CN1CCN(c2ccc(Cl)cc2NC(=O)C2COc3ccccc3O2)CC1` (stereo not drawn), the Inhibition in the assay on Plasmodium falciparum [1] was found to be 99%; in the assay on Plasmodium falciparum [2] it was 44%; with HepG2, 2%.

On to `O=C(O)C(F)(F)F.c1ccc(CCNCc2ccc(-c3ccc(CNC4CCN(Cc5ccccc5)CC4)cc3)nc2)cc1`, for which the Inhibition in the assay with Plasmodium falciparum [1] was determined as 100%; in the assay on Plasmodium falciparum [2], 99%; in the assay with HepG2, 34%.

In the case of `Cc1ccc(-c2nnc(Nc3ccc(OCC(N)=O)cc3)c3ccccc23)cc1S(=O)(=O)NCC1CCCO1` (stereo not drawn), the Inhibition in the assay on Plasmodium falciparum [1] is recorded as 92%; with Plasmodium falciparum [2] it was 70%; in the assay with HepG2, 0%.

In the case of `CCNc1cc(C(=O)N[C@@H](Cc2ccc(Cl)cc2)[C@H](O)CNC2CCCCC2)cc(N2CCCCS2(=O)=O)c1.Cl`, the Inhibition with Plasmodium falciparum [1] is reported as 98%; in the assay on Plasmodium falciparum [2], 99%; with HepG2, 6%.

Turning to `O=C(NC1CC1)c1cnc(N2CCCC(c3ccccc3)C2)c(Cl)c1.O=C(O)C(F)(F)F` (stereo not drawn), the Inhibition in the assay with Plasmodium falciparum [1] was determined as 95%; with Plasmodium falciparum [2], 94%; in the assay with HepG2 it was 6%.

`COC(=O)c1cc(C(O)CNC(C)CCCc2ccccc2)ccc1O.Cl` (stereo not drawn): the Inhibition is 99% in the assay with Plasmodium falciparum [1], 97% in the assay on Plasmodium falciparum [2] and 17% in the assay with HepG2.

With `O=S(=O)(c1cc2ccccc2s1)N(CCC(O)(C(F)(F)F)C(F)(F)F)Cc1cccc(O)c1`, the Inhibition with Plasmodium falciparum [1] came out at 100%; in the assay on Plasmodium falciparum [2] it was 99%; in the assay on HepG2 it was 0%.

As for `COc1ccc(-c2ccc(CNCc3ccc(F)cc3)cc2)cc1S(=O)(=O)NCCN1CCCC1.O=C(O)C(F)(F)F`, the results for the Inhibition in the assay with Plasmodium falciparum [1], with Plasmodium falciparum [2] and with HepG2 were 98%, 33% and 24%, respectively.

In the case of `CNC(=O)c1cnc(Nc2ccc(OCC(O)CN(C)C)cc2)nc1Nc1cccc(OC(C)C)c1.O=C(O)C(F)(F)F` (stereo not drawn), the Inhibition is on record as 100% in the assay with Plasmodium falciparum [1], 100% in the assay on Plasmodium falciparum [2] and 21% with HepG2.

On to `Nc1c(Cl)cc(C(O)CNCCCCCOCCc2ccccc2)cc1C(F)(F)F` (stereo not drawn), for which the figures for the Inhibition in the assay with Plasmodium falciparum [1], in the assay with Plasmodium falciparum [2] and with HepG2 were 99%, 96% and 3%, respectively.

In the case of `O=C(C=Cc1ccc(Cl)c(Cl)c1)NCCCCCN1CCC(CCNC(=O)c2sc3ccccc3c2Cl)CC1`, the Inhibition came to 88% with Plasmodium falciparum [1], 6% with Plasmodium falciparum [2] and 27% in the assay with HepG2.

Turning to `CCCN(Cc1nnc(-c2cccs2)o1)C(=O)C1COc2ccccc2O1` (stereo not drawn), the Inhibition was 87% in the assay on Plasmodium falciparum [1], 49% in the assay with Plasmodium falciparum [2] and 1% in the assay with HepG2.

For `O=C(NC1CCCCN(Cc2ccccc2O)C1)c1cccc(C(F)(F)F)c1.O=C(O)C(F)(F)F` (stereo not drawn), the figures for the Inhibition with Plasmodium falciparum [1], in the assay on Plasmodium falciparum [2] and in the assay on HepG2 were 93%, 64% and 0%, respectively.

Regarding `COc1ccc(CC(=O)Nc2ccc(Nc3nc(C)cc(N4CCCC4)n3)cc2)cc1`, the Inhibition came out at 100% in the assay on Plasmodium falciparum [1], 65% with Plasmodium falciparum [2] and 56% in the assay with HepG2.

Take `CN(C)c1ccc(C2c3[nH]cnc3CCN2C(=O)Nc2cccc([N+](=O)[O-])c2)cc1` (stereo not drawn): the Inhibition in the assay with Plasmodium falciparum [1] amounted to 98%; with Plasmodium falciparum [2], 15%; in the assay on HepG2 it was 0%.

Consider `O=C(Nc1cccc(CN2CCN(C(=O)c3cccs3)CC2)c1)c1cccs1.O=C(O)C(F)(F)F`, for which the values for the Inhibition in the assay with Plasmodium falciparum [1], in the assay with Plasmodium falciparum [2] and in the assay on HepG2 were 95%, 91% and 0%, respectively.

Take `CC(C)OC(=O)c1ccc(NC(=O)N[C@@H](Cc2ccc(O)cc2)C(=O)NC2CC3CCC(C2)N3Cc2ccccc2)cc1.O=C(O)C(F)(F)F` (stereo partly drawn): the Inhibition in the assay with Plasmodium falciparum [1] worked out at 92%; with Plasmodium falciparum [2], 19%; with HepG2, 0%.

As for `O=C(O)C(F)(F)F.O=S(=O)(NCCN1CCCC1)c1ccc(-c2ccc(CNCc3ccccc3)cc2)s1`, the results for the Inhibition in the assay with Plasmodium falciparum [1], with Plasmodium falciparum [2] and in the assay with HepG2 were 94%, 17% and 34%, respectively.
